# Sampled rows, rich in hits. Any-hit rate of the full collection: about 5.9%.
# HSF-1 act – increases HSF-1 driven luciferase reporter signal; 1.7% of 300,000 active; activation, % at 9 µM; NIH3T3-HGL HSF-1 luciferase reporter, MG132, 8 h; 100% = twice DMSO control signal;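 active = mean replicate activation of at least 50% with a set share of replicates each reaching 50%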;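 also: 0% = median of the neutral control wells and 100% = twice that signal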
# AHR activator – human AHR activation; 2.5% of 320,000 active; P35869; AID 2796; AHR-responsive luciferase reporter cells, luminescence; activation, % at 5 µM; in the data active = activation above about 47%;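 also: 0% = vehicle wells and 100% = reference agonist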
# Target sequence (P35869 whole entry, looked up): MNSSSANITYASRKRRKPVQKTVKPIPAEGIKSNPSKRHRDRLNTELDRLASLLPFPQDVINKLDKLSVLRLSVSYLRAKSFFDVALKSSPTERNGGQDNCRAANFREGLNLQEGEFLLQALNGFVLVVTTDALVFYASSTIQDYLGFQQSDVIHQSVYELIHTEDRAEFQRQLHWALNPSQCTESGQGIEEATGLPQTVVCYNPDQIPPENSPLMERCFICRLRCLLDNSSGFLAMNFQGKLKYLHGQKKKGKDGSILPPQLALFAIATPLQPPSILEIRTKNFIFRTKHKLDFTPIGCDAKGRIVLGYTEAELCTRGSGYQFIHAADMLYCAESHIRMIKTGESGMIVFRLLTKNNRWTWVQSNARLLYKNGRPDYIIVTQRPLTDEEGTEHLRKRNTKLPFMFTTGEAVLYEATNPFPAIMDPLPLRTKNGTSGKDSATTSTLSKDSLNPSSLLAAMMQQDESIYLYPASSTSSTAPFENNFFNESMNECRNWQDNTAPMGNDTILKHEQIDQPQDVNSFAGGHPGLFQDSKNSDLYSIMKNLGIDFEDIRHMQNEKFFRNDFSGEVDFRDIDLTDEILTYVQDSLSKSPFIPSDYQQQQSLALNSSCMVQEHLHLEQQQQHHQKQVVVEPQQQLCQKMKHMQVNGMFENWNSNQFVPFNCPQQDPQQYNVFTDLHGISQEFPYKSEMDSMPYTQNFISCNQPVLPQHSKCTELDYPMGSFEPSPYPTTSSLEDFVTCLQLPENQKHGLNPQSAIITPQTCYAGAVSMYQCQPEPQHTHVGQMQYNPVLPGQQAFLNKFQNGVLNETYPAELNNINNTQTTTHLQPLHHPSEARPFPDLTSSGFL
# HSP90 refold inh – inhibitors of HSP90 luciferase refolding in rabbit reticulocyte lysate | luciferase refolding luminescence, 3 h | inhibition, % at 5.6 µM | 0.91% of 290,000 active;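 active = inhibition above the screen-wide mean plus 3 SD, computed separately per campaign, cut at about 16% in these data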;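 also: 0% = DMSO wells and 100% = 60 µM geldanamycin wells; inhibitors lower the luminescence because luciferase stays unfolded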
# DAX1 inh – inhibitors of human orphan nuclear receptor DAX1 (NR0B1) | P51843 | HEK293 Gal4-DAX1 luciferase reporter, luminescence | inhibition, % at 6.75 µM | 0.99% of 340,000 active | AID 504766;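 active = inhibition above the mean over all tested compounds plus 3 SD, cut at about 4.2% in these data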;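 also: 0% = DAX1-transfected cells with DMSO and 100% = empty-vector control cells with DMSO; inhibition shows as a rise in luminescence from relieved DAX1 repression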
# FXN GAA850 act – activators of GAA850 frataxin (FXN) promoter. HEK293 lucGAA850 FXN promoter luciferase reporter, 24 h; percent of 10 µM SAHA response. activation, % at 6 µM. 0.56% of 360,000 active. AID 540364;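 active = activation above the average of all compounds screened plus 3 SD, cutoff fixed separately per campaign, cut at about 7.5% in these data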;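 also: 0% = DMSO wells and 100% = 10 µM SAHA wells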
# HSF1 inhib – HSF1 inhibition; NIH3T3-HGL HSE-luciferase, MG132-induced, luminescence 8 h; hits give low values; activity change, negative = inhibition, % at 7.5 µM (by protocol); 0.77% of 300,000 active; AID 2098;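 active = more than half of replicate wells show activity change below -50%, luminescence cut by over half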;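 also: luciferase reports HSF-1 transcriptional activity via heat shock element; 0% = median of DMSO wells and -100% = zero luminescence signal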
# * hit, by the source's call; . = no result given.
SMILES,HSF-1 act,AHR activator,HSP90 refold inh,DAX1 inh,FXN GAA850 act,HSF1 inhib
O=C(NCc1cccnc1)c1cc(C2CCCCN2C(=O)c2cccs2)on1 (stereo unspecified),.,.,.,.,-0.8,.
COc1ccc(CNC(=S)Nc2ccc(F)c(Cl)c2)cc1,73.4*,0.3,-1.8,0.2,-1.3,33.2
O=S(=O)(NCCCc1ccccc1)c1ccc(F)c(F)c1,-11.0,-0.8,1.9,4.8*,-0.8,0.4
O=[N+]([O-])c1cccc(/C=N/Nc2nccnc2Cl)c1,0.1,11.8,-0.3,0.9,3.0,-3.9
CC(Oc1ccc(Br)cc1)C(=O)N(Cc1ccccc1)c1c(N)n(Cc2ccccc2)c(=O)[nH]c1=O (stereo unspecified),.,.,.,0.7,-7.3,.
COc1ccc(-c2[nH]ncc2CN2CCN(Cc3cccs3)CC2)cc1F,.,1.6,0.4,7.8*,-2.8,.
CCCNC(=O)C(=O)Nc1ccc(N(C)C)cc1,13.1,67.6*,0.1,2.5,1.8,5.2
CCOc1ccc(N2CC(=O)N/C2=N\c2nc(C)cc(C)n2)cc1,6.3,50.1*,3.0,-0.1,-0.1,4.0
CCCCCCCC(=O)N/N=C(/C)c1c(O)cc(C)oc1=O,-2.4,3.5,0.4,-0.5,-0.7,-1.7
CC(=O)Nc1ccc(S(=O)(=O)N[C@@H](C)C(=O)OCC(=O)c2ccc(Br)s2)cc1,.,.,.,8.1*,0.9,.
COc1cc(C#Cc2c(-c3cncn3C)n(C)c3ccc(-c4cnc(OC)nc4)cc23)cc(OC)c1,.,51.1*,.,-1.1,2.3,.
Cc1ccc(Cn2ncc(C)c2N)o1,30.1,-1.6,3.6,0.6,2.2,3.9
CN=c1scc(C)n1/N=C/c1ccc(O)c(O)c1O,8.6,15.0,-1.8,-2.3,-4.2,-11.5
Cc1nn(-c2ccc(C(=O)NCC(c3ccco3)N3CCCC3)cc2)c(C)c1Cl (stereo unspecified),.,-2.4,.,-0.3,1.1,.
O=C(C1CC1)N1CCc2cc(Br)c(S(=O)(=O)N3CCCCCC3)cc21,.,.,.,-1.1,-0.9,.
CCOC(=O)C1CCCN(C(=O)c2ccc(NC(=O)CC3SC(N4CCCC4)=NC3=O)cc2)C1 (stereo unspecified),-1.1,10.7,.,0.7,1.2,-0.6
CCc1nc(Nc2ccc3c(c2)OCCO3)c2oc3ccccc3c2n1,-13.5,63.2*,0.4,-0.9,-1.7,-8.5
CCOC(=O)c1nc(-c2ccc(OC)c(OC)c2)cnc1C#N,-4.5,0.7,-7.1,6.9*,0.8,-8.7
O=c1[nH]cnc2c1ncn2-c1ccc(N(CCO)CCO)cc1,-7.6,.,.,3.3,1.8,-7.6
CCOc1ccccc1/C=C/C(=O)c1ccc(Cl)cc1,69.2*,70.5*,3.5,-0.5,0.1,29.5
CCCCn1c(N)c(N(CCOC)C(=O)c2cc(-c3ccc(OC)cc3)nc3ccccc23)c(=O)[nH]c1=O,29.2,1.9,.,-0.7,1.1,6.0
COc1ccccc1N/N=C1\COC(C)(C)CC1=O,-11.3,-0.7,-2.8,4.8*,6.1,6.8
CN(C)c1ccc(/C=N\Nc2nc(-c3ccccc3)cc(=O)[nH]2)cc1,-79.1,26.1,-5.6,0.1,1.9,-73.0*
CC(C)c1ccc(NC(=O)Nc2nc(C(N)COCc3ccccc3)cs2)cc1 (stereo unspecified),.,.,.,.,-1.3,.
Nc1c(-c2ccsc2)cnc2ncnn12,63.8*,6.3,0.0,0.1,-0.3,31.0
SMILES,HSF-1 act,AHR activator,HSP90 refold inh,DAX1 inh,FXN GAA850 act,HSF1 inhib
O=C(CNC(=O)c1cccs1)OCC(=O)c1ccccc1,-10.9,-0.6,2.6,-0.3,-0.1,-2.4
C/C(=N/NC(=O)c1cccs1)c1cccc(N)c1,43.3,6.3,1.4,6.0*,5.2,32.0
NC(=O)CCCn1c(C(=O)c2ccc(Cl)cc2)c2ccc([N+](=O)[O-])cc2[n+]1[O-],20.4,34.4,.,-1.5,1.4,7.6
O=C(COc1ccc(Nc2ccccc2)cc1)OCC(=O)N1CCCCC1,-35.8,-0.6,2.3,2.0,0.7,-15.5
Cc1cc(NC(c2cccnc2)c2c(C)[nH]c3ccccc23)no1 (stereo unspecified),12.5,11.0,16.5*,0.2,2.5,2.8
COC(=O)/C=C1/N/C(=N\c2nc(C)cc(C)n2)N(c2ccc(C)c(C)c2)C1=O,90.9*,9.1,0.3,0.1,1.4,55.2
COc1ccccc1N1CCN(C(=S)Nc2ccc(F)cc2)CC1,-75.4,-4.4,13.2,-0.1,0.7,-72.5*
CCn1cnc2sc(C(=O)Nc3ccc4c(c3)OCO4)c(C)c2c1=O,67.0*,2.7,-0.3,-0.4,4.6,33.3
Cc1ccc2nc(-c3ccccn3)c(NC3CCCC3)n2c1,3.6,7.3,-4.4,-0.3,3.5,0.6
CC(C)(C)Cc1nnc(NC(=O)c2ccc3c(c2)OCO3)s1,58.1*,48.7*,-2.0,-1.5,5.8,25.8
CCOC(=O)C1(C)CCN1C(=O)c1ccc(OC)c(C(F)(F)F)c1 (stereo unspecified),.,.,.,.,-1.4,.
Fc1ccccc1-c1nc(-c2ccncc2)no1,35.4,15.9,0.8,4.8*,4.2,20.8
CC1CCC(NC(=O)CSc2nncn2C)CC1 (stereo unspecified),.,-0.4,.,0.3,2.2,.
Cc1c(/C=N\NC(=O)c2ccc(F)cc2)cnn1C,-1.8,4.7,-4.7,-0.9,3.0,10.3
Cn1cccc1/C=C1\Cc2ccccc2C1=O,9.2,6.3,8.5,4.3*,5.8,0.1
O=[N+]([O-])c1ccc(NN=Cc2cccc(O)c2)nc1,.,.,.,5.6*,4.6,.
CCC(C)NC(=O)c1csc2c1CCCCC2 (stereo unspecified),67.2*,1.7,-1.0,1.6,-0.9,18.8
O=C1/C(=C\c2cccs2)Sc2ccc3ccccc3c21,28.9,62.0*,2.2,5.2*,6.0,1.6
Cc1c(NC(=O)Nc2ccc([N+](=O)[O-])cc2)c(=O)n(-c2ccccc2)n1C,57.9*,-0.4,-3.5,1.0,0.0,20.4
COC(=O)C1C(=O)c2c([nH]c(C(=O)OCC3CCCO3)c2C)CC1C (stereo unspecified),40.5,14.9,-4.6,5.8*,4.0,26.1
COc1cc(CC2C(=O)OCC2C(=O)c2ccc3c(c2)OCO3)cc(OC)c1OC (stereo unspecified),.,.,.,0.1,-0.5,.
COc1ccc(Br)cc1C1Nc2ccccc2C(=O)N1NC(=O)c1ccncc1 (stereo unspecified),8.7,10.4,-1.0,-0.4,-3.2,3.5
CCN1CCN(C(=S)c2ccc(O)cc2)CC1,-11.2,1.3,2.6,7.5*,-0.3,-4.1
O=C(O)c1cc(-c2ccc(-c3ccc(F)cc3)o2)nc2ccccc12,45.9,13.9,4.2,0.5,3.7,16.4
Cc1cccc(C(=O)O/N=C(\N)c2ccc(Br)cc2)c1,38.4,42.3,-1.4,0.8,-0.4,21.1
O=C(Cn1cnc2cc([N+](=O)[O-])ccc2c1=O)Nc1ccc2c(c1)OCO2,-5.7,33.9,2.0,-0.7,0.1,-1.5
